Measured values from ChEMBL document CHEMBL3988442, “University of Dundee, Small-Polar-MMV Screening Library” (2021).
The whole screen tested about 48,000 compounds, of which about 13,000 (27%) showed an effect of 50% or more. The list shows a part of the results.

tested on: Wolbachia pipientis; assay: Anti-Wolbachia Cell-Based Screen; format: functional; set-up: scale not given: in the data most compounds retested in dose-response had high values; details: 5 µM

| SMILES | Percent Effect |
| --- | --- |
| COc1ccc(CN2CCCn3cnc(COCC4CC4)c3C2)cc1.O=C(O)C(F)(F)F | -1.756% |
| O[C@H]1[C@H](NCCc2ccccn2)c2ccccc2C12CCNCC2 | 4.411% |
| c1cnn(CCNCc2nnc(C3CC3)o2)c1 | -6.862% |
| Cc1ccc(CN2CC[C@@H]3[C@@H](CO[C@H]3CN(C)C)C2)o1.O=C(O)C(F)(F)F.O=C(O)C(F)(F)F | -16.8% |
| Cc1nc(CN2C(=O)CC[C@@H]3[C@H]2CCN3C(=O)c2ccc[nH]2)cs1 | -9.626% |
| Cc1cc(N(C)Cc2cc(C)on2)n2nc(C)c(C)c2n1 | -5.11% |
| Cn1ccnc1CN1CCCC1Cn1cccn1 (stereo unspecified) | 107.8% |
| Cc1ccc(NC(=O)NC(C)c2nc[nH]n2)cc1 (stereo unspecified) | -1.45% |
| O=C(c1ccncc1)N1CCC2(CC1)CC(Oc1cccnc1)CO2 (stereo unspecified) | -1.534% |
| CN1CCC(N(C)C[C@H]2CC[C@@H](Cc3ccc4c(cnn4C)c3)O2)CC1 | -7.23% |
| COc1ccc(C2CCCN2S(=O)(=O)N(C)CC(C)C)cc1 (stereo unspecified) | -5.01% |
| CCCn1ccnc1CN1CCC(Oc2ccc(Cl)cc2)(C(=O)O)CC1 | -1.396% |
| CN1CC(=O)N(c2cccnc2)CC12CCN(C(=O)C1CCCCC1)C2.O=C(O)C(F)(F)F.O=C(O)C(F)(F)F (stereo unspecified) | -22.33% |
| O=C(c1cc2ccccc2c(=O)[nH]1)N1CCN(CCO)CC1 | -3.156% |
| CC(C)n1cnnc1CN(C)CC1CCOC1 (stereo unspecified) | -3.944% |
| CCN1CCN(C)C2(CCN(Cc3ccc(C)o3)CC2)C1=O.O=C(O)C(F)(F)F.O=C(O)C(F)(F)F | -15.65% |
| CN(Cc1cccnc1)[C@@H]1CN(Cc2ccccn2)[C@@H]2CCCO[C@H]12 | 150.6% |
| CCCOC1CCCN(C(=O)c2csc(S(N)(=O)=O)c2)C1 (stereo unspecified) | 6.923% |
| CCOC1CCN(C(=O)c2csc(S(N)(=O)=O)c2)CC1 | 18.04% |
| O=C(c1ccccc1)N(CC1CC1)c1cccnc1 | 119.1% |
| CCOCCn1nc(C)cc1C(=O)N1C[C@@H](C)[C@](O)(C2CC2)C1 | -17.93% |
| Cc1nc(N2CCCC2)nc2c1CCN(C(=O)c1ccoc1C)CC2 | 99.57% |

| SMILES | Percent Effect |
| --- | --- |
| CC(C)Cc1nnc2sc(-c3cc(C(C)C)n[nH]3)nn12 | 131.5% |
| Cc1nnsc1C(=O)N1CCCCC1c1cc2nc(C)c(C)c(O)n2n1 (stereo unspecified) | 136.2% |
| CC(=O)C(C)CC(=O)N(Cc1cccc(C)c1)C(C)C (stereo unspecified) | -23.01% |
| CC(C)n1c(C2CCCN(CC(=O)NC(N)=O)C2)nc2ccccc21 (stereo unspecified) | -22.16% |
| CC1CN(C)CCN1C(=O)c1cnn(-c2cccc(Cl)c2)c1 (stereo unspecified) | 91.23% |
| Cc1noc(C)c1CC(=O)N1CCCC(Cn2ccnc2C)C1 (stereo unspecified) | 108.2% |
| Cc1ccc(C(CNCc2ccc(C#N)cc2)N2CCOCC2)s1 (stereo unspecified) | 1.867% |
| Cc1cc(-c2cnn(CCNC(=O)Cc3ccccn3)c2C2CC2)on1 | 116.9% |
| COc1cc2c(c(OC)c1OC)CCN(CCn1nc(C)cc1C)CC2 | 72.3% |
| CNc1nc(C(=O)NCC2CCOc3ccccc3C2)cs1 (stereo unspecified) | 3.092% |
| COc1ccc(CN2C[C@@H](F)[C@@H](OCc3nc4ccccc4[nH]3)C2)cn1 | -8.557% |
| CCOCCC(=O)N(C)CC1Cc2ccccc2CN1C (stereo unspecified) | 13.82% |
| CCOC1COC2(CCN(Cc3cccnc3OC)CC2)C1.O=C(O)C(F)(F)F.O=C(O)C(F)(F)F (stereo unspecified) | 97.13% |
| Cc1cccc(CN2CCN(Cc3ccccc3)CC(O)C2)n1 (stereo unspecified) | -8.122% |
| CC(=O)N1CC(=O)N(c2ccccc2)CC12CCN(Cc1cccs1)C2.O=C(O)C(F)(F)F (stereo unspecified) | 4.365% |
| CO[C@@H]1CCN(C(=O)Cc2ccsc2)[C@H]1Cc1cccnc1.O=C(O)C(F)(F)F | 94.83% |
| CSCC(C)(O)CNc1ccccn1 (stereo unspecified) | -2.267% |
| Cc1nn(CCC#N)c(C)c1CCC(=O)N(C(C)C)C1CC1 | -0.4171% |
| CCC[C@H]1CN(CCS(C)(=O)=O)C[C@@H]1NC(=O)c1cc(CC)on1 | 21.57% |
| CCOc1cc(/C=C/c2ncc(C(=O)O)s2)ccc1O | 7.127% |
| OC(COCc1ccccc1)CSc1nnc2ccccn12 (stereo unspecified) | -5.176% |
| Cc1noc(C)c1CC(=O)N1CCCC(n2ccnc2C)C1 (stereo unspecified) | 104.6% |

| SMILES | Percent Effect |
| --- | --- |
| Cc1noc(C(C)N2CCN(CCN3CCCC3=O)CC2)n1 (stereo unspecified) | 121% |
| COc1cc(-c2cc(C3CCOC3)c(C#N)c(N)n2)ccc1O (stereo unspecified) | -3.198% |
| Cc1nc(CN(C)C2CCN(CC3CCOCC3)C2)no1 (stereo unspecified) | 108.1% |
| O=C(NC1CC1)C1CCN(Cn2nc(-c3ccccc3)oc2=O)CC1 | 10.01% |
| CN(CC(=O)Nc1cccc(F)c1)Cc1nc(N)nc(N(C)C)n1 | 5.267% |
| CCC(CC)CNCC1(S(C)(=O)=O)CCOCC1 | -4.414% |
| CC(C)c1cc(C(=O)N2CCc3ccccc3C2C(=O)O)n(C)n1 (stereo unspecified) | 5.563% |
| CN(C)C[C@H]1C[C@@H](CO)CN(C(=O)CCc2nc(Cl)n[nH]2)C1 | -2.145% |
| CCCNC(=O)CCNC(=O)N1CCC(=Cc2ccccc2)CC1 | 1.443% |
| O=C(c1ccc(Cl)s1)N1CCC2(CNS(=O)(=O)c3cnccc3O2)C1 (stereo unspecified) | 130.4% |
| O=C(O)C(F)(F)F.c1cnc(N2CCO[C@H]3CN(Cc4cc[nH]n4)C[C@H]32)cn1 | -10.59% |
| COc1ccc(CN2CCC=C(C(C)NC(C)=O)C2)cc1 (stereo unspecified) | -15.58% |
| O=C1NCC2(CCCN(Cc3ccc(Cl)s3)C2)Oc2ccccc21 (stereo unspecified) | 7.994% |
| CCCNC(=O)COc1cc(C)c2c(C)nn(-c3ccccc3)c2n1 | 102.4% |
| Cc1cnc(C(=O)N2CCOCC2C)cn1 (stereo unspecified) | 99.05% |
| C=C(C)CN1CCOC(Cn2cncn2)C1 (stereo unspecified) | -5.235% |
| COc1ccc(F)cc1S(=O)(=O)N1CCC(OC)CC1 | 11.35% |
| N#Cc1nccnc1N1CCC(CSc2ccccc2)C1 (stereo unspecified) | -2.144% |
| CNc1ncccc1CN1CCN(C(C)=O)CC(C(N)=O)C1 (stereo unspecified) | 106.9% |
| Cc1cccc(N2CC3(CCN(c4nncs4)C3)CC2=O)c1 (stereo unspecified) | 106.3% |
| O=C(NCc1ccccc1F)N1CCCCC1C1OCCO1 (stereo unspecified) | 112.3% |
| CN(Cc1cnn(C)c1)C(=O)NC1CCN(c2ncccn2)CC1 | -3.223% |

| SMILES | Percent Effect |
| --- | --- |
| O=S(=O)(NC1CCC2(CC1)OCCO2)c1cccc(Br)c1 | -35.45% |
| Cn1nccc1-c1ncc2c(c1C(=O)O)CCN(Cc1ccccc1)C2.O=C(O)C(F)(F)F.O=C(O)C(F)(F)F.O=C(O)C(F)(F)F | -10.76% |
| CCn1cc(S(=O)(=O)NC(CO)Cc2ccccc2)cn1 (stereo unspecified) | -18.17% |
| CC(=O)N1N=C(c2cccs2)OC1C(=O)Nc1ccc(C)cc1 (stereo unspecified) | 119.7% |
| Cn1cc(CN2CCC[C@]3(C[C@H](Oc4ncccc4F)CO3)C2)cn1.O=C(O)C(F)(F)F.O=C(O)C(F)(F)F | 108.2% |
| O=C(NCCc1ccc(F)cc1)C1CN(C(=O)Cn2cncn2)C1 | 163.3% |
| CN(C(=O)c1cccn1C)C1CCC(NC(=O)OC(C)(C)C)CC1 (stereo unspecified) | -22.93% |
| Cc1cc(NC(=O)c2nc(N3CCCC3)ncc2Cl)nc(C(C)C)n1 | -9.396% |
| O=C1CCCN1CCN1CCCC(c2ccn[nH]2)C1 (stereo unspecified) | 1.781% |
| CS(=O)(=O)N1CCN(c2ccnc(N3CCCC3)n2)CC1 | -2.838% |
| CN(C)CC1CSCCCN1S(=O)(=O)c1ccc(C(F)(F)F)cc1 (stereo unspecified) | 1.872% |
| Cc1ccc(C(=O)N2CCN(CCC(C)(C)C)CC2)c(=O)[nH]1 | -8.325% |
| CC(NC(=O)CCC(=O)c1cccs1)c1nnc2n1CCCCC2 (stereo unspecified) | -1.581% |
| Fc1cccc(N2CCCC3(C2)CN(c2cnccn2)CCO3)c1 (stereo unspecified) | 1.052% |
| Cc1nc(CN(C)C2CCN(CC(=O)N(C)CCC#N)C2)no1 (stereo unspecified) | -8.122% |
| CC(Nc1ncnc2c1CCNC2)c1ccc2c(c1)CCCC2 (stereo unspecified) | -81.25% |
| Cc1noc(C)c1CN(C)C(=O)c1nc(N2CCCC2)ncc1Cl | -6.035% |
| CCN(CC1CCOCC1)C(=O)Cn1cccc(C(F)(F)F)c1=O | -10.75% |
| O=S(=O)(c1cccc(F)c1)N1C[C@@H]2COC[C@]2(COCC2CC2)C1 | -1.949% |
| CNC(=O)Cc1ccc(NC(=O)NCc2nc(C)sc2C)cc1 | 5.733% |
| O=C1CC(c2ccc(C(=O)O)cc2)c2ncn(-c3ccc(F)cc3)c2N1 (stereo unspecified) | -3.148% |
| O=C(Cc1cccs1)N1CCOC(c2cccc(O)c2)C1 (stereo unspecified) | -7.888% |

| SMILES | Percent Effect |
| --- | --- |
| Cc1noc2ncnc(N3CCC(O)(Cn4ccnc4)CC3)c12 | -11.6% |
| Cc1cc(-c2cc(N)c(=O)n(CC(=O)N3CCCC(C)C3)n2)c(C)o1 (stereo unspecified) | 135.5% |
| CCS(=O)(=O)N1CCCC2(COCCN(c3nnc(C)o3)C2)C1.O=C(O)C(F)(F)F (stereo unspecified) | -4.041% |
| Cc1nn(C)c(C)c1C(=O)NCc1cccnc1OC1CCCC1 | 2.821% |
| CNC(=O)CN1CCN(C(=O)Nc2ccc(C)s2)CC1 | -4.084% |
| O=C(NCc1cccs1)C1CN(C(=O)c2cccs2)CC12CCOCC2 (stereo unspecified) | -10.89% |
| CNc1ncc(CN(C)Cc2cc3n(n2)CCNC3)cn1 | 11.28% |
| CC(C)CN1CCC2(CC1)CC(NS(C)(=O)=O)c1ccccc1O2.O=C(O)C(F)(F)F (stereo unspecified) | 99.03% |
| O=C(CC1CCCC1)N[C@H]1CN(Cc2c[nH]cn2)C[C@@H]1C1CC1 | -0.5907% |
| O=C(c1ccccn1)N1CCC2(COc3ncccc3S(=O)(=O)N2)C1 (stereo unspecified) | 107.8% |
| CCOC(C)c1noc(CN2CCN(Cc3cccc(F)c3)CC2)n1 (stereo unspecified) | -0.1841% |
| COC(=O)CCC(=O)N1CCc2nc(C(=O)N(C)C)sc2CC1 | -18.4% |
| CCOCCn1nc(C)cc1C(=O)N1CCCC[C@H](N(C)C)C1 | -3.082% |
| COc1c(CNC2CCN(C(=O)C(C)C)CC2)c(C(C)C)nn1C | 121.5% |
| Cc1cccc(CN2C[C@@H]3COC[C@]3(COc3ccc(C#N)cn3)C2)n1 | -1.985% |
| O=C(O)C(F)(F)F.O=C(c1cnoc1)N1CCC[C@]2(C[C@@H](OCc3ccccn3)CO2)C1 | 20.74% |
| Fc1cccc(-n2cccn2)c1NCc1nnc(C2CC2)o1 | -10.01% |
| Cc1nc2n(n1)CC(NCCc1cccs1)CC2 (stereo unspecified) | 7.216% |
